CYP2C19 inhib – blockers of cytochrome P450 2C19 activity – biochemical, luminescence, ADME assay, primary screen; P33261; CYP2C19 Supersomes, luciferin-H EGE luminescence, 30 min; inhibition, % at 5 µM; 21% of 96,000 active; AID 778, 2007;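 active = CYP2C19 inhibition above a set limit at 5 µM in the primary screen, cut at about 50% in these data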
CYP2C9 inh – blockers of cytochrome P450 2C9 activity – biochemical, luminescence, ADME assay, primary screen | inhibition, % at 5 µM | 20% of 96,000 active | CYP2C9 Supersomes, luciferin-H conversion | P11712 | AID 777, 2007;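 active = blocking of liver enzyme CYP2C9 beyond about 50% at 5 µM, limit read from the data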
EphB4 antag – EphB4-ephrin-B2 interaction antagonists, primary screen, biochemical, TNYL-RAW peptide probe, fluorescence polarization; Ephrin type-B receptor 4 (Homo sapiens), P54760; inhibition, % at 7 µM; 0.15% of 97,000 active; AID 720, 2007; EphB4 LBD / TNYL-RAW-Alexa532 peptide;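 active = inhibition above the screen-wide mean inhibition plus 3 SD, cut at about 15% in these data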
Target sequence (P54760 whole entry, looked up, the tested form may be a part): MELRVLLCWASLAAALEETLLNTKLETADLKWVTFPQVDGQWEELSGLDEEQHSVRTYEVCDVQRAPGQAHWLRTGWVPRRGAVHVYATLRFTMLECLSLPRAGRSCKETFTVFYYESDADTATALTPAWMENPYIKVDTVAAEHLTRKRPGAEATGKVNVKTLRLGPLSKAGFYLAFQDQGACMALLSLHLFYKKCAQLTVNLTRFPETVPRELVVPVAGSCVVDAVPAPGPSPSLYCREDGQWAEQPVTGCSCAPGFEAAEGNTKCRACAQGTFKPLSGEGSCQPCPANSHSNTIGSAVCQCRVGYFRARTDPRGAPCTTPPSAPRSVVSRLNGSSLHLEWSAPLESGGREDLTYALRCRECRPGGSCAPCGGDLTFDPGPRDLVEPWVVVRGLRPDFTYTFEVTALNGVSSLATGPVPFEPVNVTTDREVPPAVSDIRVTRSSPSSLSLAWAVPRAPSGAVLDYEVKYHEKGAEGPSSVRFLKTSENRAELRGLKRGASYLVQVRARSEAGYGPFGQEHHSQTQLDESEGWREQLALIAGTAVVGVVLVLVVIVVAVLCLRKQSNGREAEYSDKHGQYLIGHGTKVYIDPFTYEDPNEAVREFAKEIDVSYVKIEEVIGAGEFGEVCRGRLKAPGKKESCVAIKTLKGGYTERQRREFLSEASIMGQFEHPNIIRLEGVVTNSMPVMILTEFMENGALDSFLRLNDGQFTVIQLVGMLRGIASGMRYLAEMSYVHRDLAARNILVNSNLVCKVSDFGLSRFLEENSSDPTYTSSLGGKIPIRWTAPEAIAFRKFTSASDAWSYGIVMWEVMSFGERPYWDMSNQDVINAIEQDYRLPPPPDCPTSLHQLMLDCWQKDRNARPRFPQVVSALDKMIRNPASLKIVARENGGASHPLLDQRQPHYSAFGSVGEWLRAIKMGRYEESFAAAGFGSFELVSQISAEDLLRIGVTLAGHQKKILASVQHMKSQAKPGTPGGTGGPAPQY
CYP2C19 activ – human CYP2C19 activators, primary screen, biochemical, luminescence. Cytochrome P450 2C19 (Homo sapiens), P33261. recombinant CYP2C19, luciferin-H EGE luminescence; active compounds read high; 0 = fully inhibited enzyme, 1 = untreated enzyme. activation factor at 5 µM. 96,000 tested, under 10 active. AID 1025, 2008;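 active = activation factor of at least 2 at 5 µM in the primary screen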
CYP2C9 act – human CYP2C9 activators, primary screen, biochemical, luminescence; activation factor at 5 µM; recombinant CYP2C9, luciferin-H conversion; active compounds read high; factor 1 = untreated enzyme, 0 = blocked; AID 1024, 2008; 1.4% of 96,000 active;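 active = activation factor of 2 or more for CYP2C9 at a 5 µM dose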
Each line names hits and unclear results; the compound was inactive in the other large screens. Shown are actives, neighbours in structure and some others; about 27% of the full set was active somewhere.

Cc1ccc2nc(C)cc(C(=O)OCC(=O)c3ccc(Cl)c([N+](=O)[O-])c3)c2c1	none
CCSc1nnc(NC(=O)NCC(F)(F)F)s1	none (no result: EphB4 antag)
Cc1cc(C)c(C#N)c(SCc2ccccc2)n1	none (no result: CYP2C19 inhib, CYP2C9 inh, CYP2C19 activ, CYP2C9 act)
Cc1ccc(C2CN=NC23CCc2ccccc2C3=O)cc1 (stereo not given)	CYP2C19 inhib 75
O=C(CCNS(=O)(=O)c1cccs1)N1CCc2ccccc2C1	CYP2C19 inhib 58.9
Cn1c(=O)[nH]c(=O)c2c1nc(CN1CCOCC1)n2CCc1ccccc1	none (no result: CYP2C19 inhib, CYP2C9 inh, CYP2C19 activ, CYP2C9 act)
O=C(O)CCC(=O)Nc1ccc(N2CCCCCC2)cc1	none
CCOC(=O)c1c(NC(=O)CSc2nnc(-c3cccc(C)c3)n2CC)sc(C(C)=O)c1C	CYP2C9 inh 94.3
CCOC(=O)c1cc(-c2ccc(C)o2)nn1CCC#N	none (no result: EphB4 antag)
O=c1cc(C(Cl)(Cl)Cl)oc2c1ccc1ccccc12	CYP2C19 inhib 56, CYP2C9 inh 65
COC(=O)c1cc(OC)c(OC)cc1NC(=O)CCc1ccc(C)o1	none
CCOC(=O)c1cccc(NC(=O)C2CCCN(S(=O)(=O)c3c(C)nn(C)c3C)C2)c1 (stereo not given)	CYP2C19 inhib 83, CYP2C9 inh 93
CC(=O)Nc1cccc(Oc2ccc3c(c2)C(=O)N(CCC(=O)O)C3=O)c1	none
COc1ccc(CC(=O)NNC(=S)Nc2ccccc2)cc1Br	CYP2C19 inhib 74
Clc1ccc(-c2nnc(SCc3ccon3)o2)c(Cl)c1	CYP2C19 inhib 97, CYP2C9 inh 62
Cc1ncc(S(=O)(=O)c2ccc(Cl)cc2)c(-c2ccccc2)n1	none
Cc1ccc(-c2noc(CCCC(=O)N3CCOCC3)n2)cc1	none (no result: EphB4 antag)
O=c1oc2c(CN3CCOCC3)c(O)c(Cl)cc2c2c1CCCC2	none (no result: EphB4 antag)
Cn1cc(Cl)c(C(=O)Nc2nc3ccccc3s2)n1	CYP2C19 inhib 54
O=C(CSc1nccc(-c2ccc(Br)cc2)n1)NCCc1ccccc1	CYP2C19 inhib 62.2
COc1cccc(-c2nnc(SCC(=O)N3CCOCC3)o2)c1	none
COc1ccc2c(c1)CCc1c(C(=O)NCCCn3ccnc3)noc1-2	CYP2C19 inhib 82, CYP2C9 inh 69
CC(C)CCC(C)N=Cc1c(O)n(Cc2ccccc2)c(=O)c2ccccc12 (stereo not given)	CYP2C9 inh 86.4
CC(=O)N1c2c(cc(Br)cc2S(=O)(=O)N2CCN(c3ccccn3)CC2)CC1C (stereo not given)	CYP2C9 inh 67.1
CCn1ncc(Br)c1C(=O)NC(C)c1ccccc1 (stereo not given)	none (no result: CYP2C19 inhib, CYP2C9 inh, CYP2C19 activ, CYP2C9 act)
CC1Cc2nc(SCC(=O)Nc3nccs3)n(Cc3ccccc3)c(=O)c2S1 (stereo not given)	none (no result: CYP2C19 inhib, CYP2C9 inh, CYP2C19 activ, CYP2C9 act)
Cc1sc2ncnc(SCC(=O)NNC(=O)COc3cccc4ccccc34)c2c1C	none
OC(COCc1ccccc1)Cn1cnc2ccccc21 (stereo not given)	none
O=C(N/N=C/c1ccco1)/C(=C/c1cccc([N+](=O)[O-])c1)NC(=O)c1ccccc1	CYP2C19 inhib 69
CC(=O)N1CCN(S(=O)(=O)c2ccc(C)cc2)C1C(C)C (stereo not given)	CYP2C19 inhib 68.8
O=C(NC1CCCCC1)C(c1ccc2ncccc2c1)N(Cc1ccccc1)C(=O)c1cccs1 (stereo not given)	CYP2C9 inh 73
O=c1cc(CN2CCOCC2)nc(C2CC2)[nH]1	none
Clc1ccccc1Cn1nnc(-c2cccs2)n1	none
COC(=O)c1ccccc1NC(=O)Cn1c(-c2nonc2N)nc2ccccc21	none
N#Cc1c(SCc2ccccc2)sc(C(=O)c2ccccc2)c1N	none
CCOC(=O)N1CCN(CCC(=O)c2ccc(Cl)cc2)CC1	CYP2C9 inh 63.7
CC1CCCC(NC(=O)C2CCCN2S(=O)(=O)c2cccc3nsnc23)C1C (stereo not given)	CYP2C19 inhib 86.9, CYP2C9 inh 56.7
CC(=O)c1cc(-c2ccc(F)cc2)n(CC(=O)NCc2cccs2)c1C	CYP2C19 inhib 81
Cc1nc(Oc2ccc(Cl)cc2)c2oc3ccccc3c2n1	none
COc1ccccc1CN(Cc1nc2ccccc2c(=O)[nH]1)C(=O)Nc1ccc(C)cc1	none
COc1ccc(C(=O)N2CCN(c3ccc(C)cc3)CC2)cc1OC	none
C=CCc1cccc2cc(C(=O)NC(C)(C)C)c(=O)oc12	CYP2C19 inhib 65, CYP2C9 inh 55
O=S1(=O)C=C(Oc2ccc(F)cc2)c2ccccc21	CYP2C19 inhib 81.4
COc1ccc(/C=N/NC(=O)CCc2ccccc2)cc1O	none
O=C(NCc1ccc(F)cc1)C(Cc1ccccc1)NS(=O)(=O)c1cccs1 (stereo not given)	CYP2C19 inhib 88.8, CYP2C9 inh 50.5
COc1ccc(S(=O)(=O)Nc2cc(C(=O)NC(C)C)ccc2N2CCOCC2)cc1	CYP2C19 inhib 54, CYP2C9 inh 58
O=C(COC(=O)CCCN1C(=O)c2ccccc2C1=O)Nc1ncc(Cl)cc1Cl	CYP2C19 inhib 54, CYP2C9 inh 57
CCN(CC)C(=O)c1c(NC(=O)c2ccccc2)sc(C)c1C	CYP2C19 inhib 73
N#Cc1ccccc1NC1=CC(=O)CCC1	none (no result: EphB4 antag)
CCS(=O)(=O)N1CCC(C(=O)NCCC2=CCCCC2)CC1	none
O=C(Cn1ncc2c(=O)oc3ccccc3c21)N1CCCc2ccccc21	CYP2C9 inh 67
Cc1noc(C)c1CSc1nnc(-c2c[nH]c3ccccc23)n1-c1ccc(Cl)cc1	none
Oc1ccccc1-c1cc(-c2ccccc2)no1	none
Cc1ccc(S(=O)(=O)N(C)c2ccc(NS(C)(=O)=O)cc2)cc1	CYP2C19 inhib 66, CYP2C9 act 2
O=C(O)c1ccc(C(=O)O)c(C(=O)c2ccccc2)c1	none
Cc1sc(NC(=O)C2CC=CCC2C(=O)O)c(C(=O)OC(C)C)c1C (stereo not given)	CYP2C9 inh 54
CCOn1c(-n2nc(C)cc2C)nc2ccccc2c1=O	CYP2C19 inhib 62.8
COc1cc(/C=C(\C#N)c2nc3ccccc3[nH]2)c([N+](=O)[O-])cc1OCc1ccccc1	CYP2C9 inh 76
O=C(CC1COc2ccccc2O1)Nc1ccccn1 (stereo not given)	none
CCOCCn1c(SC)nc2c1c(=O)[nH]c(=O)n2C	none

Screening results as filed in PubChem BioAssay.
